MCF10A rerep: inducers of DNA re-replication in MCF 10A breast cells. Potency, µM (top dose mostly 46.1 µM), for the others: top-dose activity, positive = re-replication, actives largely listed as activators. 2.9% of 350,000 active. MCF 10A DNA re-replication, Hoechst nuclear intensity, 48 h; also: potency is read from the fitted curve at half-maximal effect; % of control where 0% means no effect; nearly all actives have a fitted effect of over 50% in size
BCR signal inh: inhibitors of chronic active B-cell receptor signaling; ABC-DLBCL IkBa-CBG/CBR reporter, luminescence ratio, 4 h; Potency, µM (highest dose often 46.1 µM), for inactives: at the highest dose activity change, negative = inhibition, most hits filed as inhibitors; 0.05% of 340,000 active; AID 493014; active = well fitted inhibition curve with a large enough effect in the signal ratio, with a control signal flat, not every such curve was filed as active; inconclusive = small, poorly fitted or top-dose-only effect, or effect the other way, or a change in a side signal; the % refers to the signal ratio;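 also: potency is read from the fitted curve at half-maximal effect; plate controls were basal doxycycline-induced cells for no effect and cells given 10 µM MG132 for full effect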
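Concentration-response series (up to 46 uM) were applied to TMD8 dual-reporter cells for 4 h at 37C with doxycycline. Green/red ratio, after filter-overlap correction, defined %Activity; red signal alone was normalised to basal cells and zero luminescence.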
DT40 TDP1 CPT: growth inhibition of DT40 Tdp1-/-;hTDP1 cells with camptothecin (screen for TDP1 inhibitors) | chicken DT40 Tdp1-/-;hTDP1 cells + 20 nM CPT, ATP luminescence, 48 h | Potency, µM (titrated, usually from 46.2 µM), without a hit: at the top dose activity change, negative = growth inhibition, usual class: inhibitors | 12% of 420,000 active | AID 686979; also: potency is read from the fitted curve at half-maximal effect; % is scaled to controls: 0 for no effect and ±100 for the full control effect; nearly all actives have a fitted effect of over 55% in size
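Chicken DT40 Tdp1-/- cells complemented with human TDP1, 400 cells/well, exposed to compounds plus 20 nM camptothecin for at least 48 h at 37 C; viability read as ATP content by CellTiter-Glo luminescence.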
IL-1B inflam inh: blocks inflammasome-driven IL-1 beta release | activity change, % at 57.5 µM | 4.7% of 360,000 active | THP-1 LPS/ATP IL-1B secretion, AlphaLISA, 16 h; active compounds read low; in the data active = activity change below about -50%; inconclusive = mostly about -30% to -49%; also: % is scaled to controls: 0 for no effect and ±100 for the full control effect
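Secreted IL-1B measured by AlphaLISA bead assay after 16 h compound exposure of THP-1 cells; compounds (final up to 57.5 uM) added 1 h before LPS (250 ng/mL) and ATP (1.25 mM) stimulation; lower signal means less secretion.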
TDP1 cell noCPT: qHTS for Inhibitors of human tyrosyl-DNA phosphodiesterase 1 (TDP1): qHTS in cells in absence of CPT; DT40 Tdp1-/- hTDP1 cells, no CPT, ATP luminescence, 48 h; Potency, µM (titrated, usually from 46.2 µM), for inactives: top-dose activity change, negative = growth inhibition, actives largely listed as inhibitors; 15% of 420,000 active; AID 686978, 2013; also: potency is read from the fitted curve at half-maximal effect; % is scaled to controls: 0 for no effect and ±100 for the full control effect; nearly all actives have a fitted effect of over 55% in size
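No-CPT arm: Tdp1-/-;hTDP1 DT40 cells (400/well) plus compounds, incubated ≥48 hr at 37 °C. Readout CellTiter-Glo luminescence.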
SW480 rereplic: induces DNA re-replication in SW480 colon adenocarcinoma cells | 1.8% of 340,000 active | SW480 DNA re-replication, Hoechst DNA content imaging, 48 h | Potency, µM (series often up to 46.1 µM), for the others: at the highest dose re-replication activation, most hits filed as activators; also: potency is read from the fitted curve at half-maximal effect; % of control where 0% means no effect; nearly all actives have a fitted effect of over 55% in size
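Quantitative HTS format with DMSO vehicle controls; 48 hr drug incubation at 37 C, then 40 min Hoechst staining and scanning imager measurement at 405 nm excitation.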
An asterisk follows results filed as active; ? = inconclusive; . = no result given; [ ] = dose if it differs, or a comment. An excerpt weighted towards active compounds, which were near 19% of everything screened. Unless noted, calls follow the shape of the dose curve; as a rule, active = well fitted curve in the direction sought with a large enough effect; inconclusive = small, poorly fitted or top-dose-only effect, or another doubt; inactive = no such curve, though single readings can be large; an effect the other way counts as inactive or inconclusive.

SMILES	MCF10A rerep	BCR signal inh	DT40 TDP1 CPT	IL-1B inflam inh	TDP1 cell noCPT	SW480 rereplic
COC(=O)[C@]1(Cc2ccccc2)N[C@H](c2ccc(-c3ccc(Cl)c(Cl)c3)cc2)[C@@H]2C(=O)N(C)C(=O)[C@@H]21	5.2%	-10.8%	18.4µM*	-25.1	18.4µM*	-3.0%
CC(C)C1C(=O)N(Cc2cn(CC3CCCCC3)nn2)CCS(=O)(=O)N1Cc1ccc(-c2ccc(Cl)nc2)cc1 (centres undefined)	.	.	14.6µM*	?	10.3µM*	.
COc1cc(C)ccc1OCCSc1nc2ccc(NC(=O)c3ccco3)cc2s1	.	.	23.1µM*	.	10.3µM*	.
Cc1c(NC(=O)C(C)OC(=O)COc2ccc(C#N)cc2)c(=O)n(-c2ccccc2)n1C (centres undefined)	4.1%	4.3%	1.8%	2.7	2.7%	-0.8%
CC(=O)c1ccc(N2CCN(C(=O)c3c(-c4ccccc4Cl)noc3C)CC2)cc1	2.9%	2.6%	?	3.1	?	-2.2%
Cc1sc(=NC(=O)c2ccco2)n(C)c1-c1ccc(F)cc1	7.7%	?	?	?	16.4µM*	0.6%[9.22 µM]
CC(C)(C)c1ccc(NC(=O)c2c(F)cccc2Cl)cc1	?	?	10.3µM*	-16.4	3.26µM*	-1.1%
O=C(NC(=S)Nc1ccc(CN2CCCCC2)cc1)c1ccco1	?	8.5%	3.5%	-5.1	-17.5%	9.2%
COc1ccccc1C1OC(=O)CC1C(=O)OC[C@@H]1CCCN2CCCCC12 (some centres undefined)	.	.	20.8%[9.04 µM]	.	-16.0%[9.04 µM]	.
COC(=O)c1ccc(S(=O)(=O)N2CCCCCC2)cc1	5.9%	-0.1%	-13.5%	23.2	-16.9%	-3.6%
COc1ccc(-n2c(=O)c3ccc(C(=O)NCc4ccc(C)cc4)cc3n(Cc3ccc(Cl)cc3)c2=O)cc1	.	.	-5.9%	.	-8.9%	.
Cc1cc(NC(=O)c2cccc(C(=O)Nc3cc(C)on3)n2)no1	5.2%	?	0.184µM*	0.0	0.651µM*	6.8%
COC(C(=O)N1CCC(CCC(=O)Nc2ccccc2)CC1)c1ccccc1 (centres undefined)	0.2%	-0.6%	20.6µM*	11.8	9.2µM*	8.9%
COc1cc(-c2cc(C(=O)N(C)Cc3ccccc3)c3ccccc3n2)cc(OC)c1OC	12.1%	?	14.6µM*	-23.2	14.6µM*	-15.2%
COc1ccc(-c2c(-c3ccsc3)oc3c2C(O)CCC3)cn1 (centres undefined)	.	.	-21.9%	25.8	-21.0%	.
Cc1cc(C)n2nc(-c3sccc3-n3c(C)ccc3C)cc2n1	15.4%	8.5%	23.1µM*	0.0	16.4µM*	2.3%
COc1ccc(NC(=S)N(Cc2ccc(C(=O)O)cc2)Cc2ccc(OC)c(OC)c2)cc1	1.6%	-8.9%	11.0%	-15.0	8.6%	-0.7%
CCOC(=O)c1ccc(-c2ccc(/C=N/NC(=O)Cc3nnc(N)s3)o2)cc1	1.5%	0.8%	1.9%	8.8	?	-1.5%
COC(=O)c1ccc(Oc2cc(C)nc(SC)n2)cc1	3.66µM*	?	4.11µM*	0.0	2.91µM*	19.0%
Cc1ccc(S(=O)(=O)N2C[C@H]3C(=O)C[C@@H](c4ccc(Cl)cc4)N(S(=O)(=O)c4ccccc4C)[C@H]3C[C@H]2c2ccccc2)cc1	.	.	-21.5%	16.2	?	.
CC(C)CN1CC2(CCN(C(=O)c3ccco3)CC2)C1	.	.	1.8%	.	-7.0%	.
COc1ccc(-c2cnc(C(O)c3ccc(C(C)(C)C)cc3)[nH]2)cc1 (centres undefined)	.	.	?	0.0	?	.
COc1ccc(CN2CCN(Cc3ccccc3F)CC2)c(OC)c1	-1.7%	6.1%	-14.0%	3.0	?	-3.6%
Cc1ccc(NCc2nnc(SCC(=O)N3CCCc4ccccc43)o2)c(C)c1	11.8%	-1.1%	5.8µM*	-20.4	18.4µM*	-0.7%
COc1cccc(N(CC(=O)N2CCOCC2)S(C)(=O)=O)c1	16.4%	-1.2%	-11.4%	-10.3	-6.1%	0.6%
SMILES	MCF10A rerep	BCR signal inh	DT40 TDP1 CPT	IL-1B inflam inh	TDP1 cell noCPT	SW480 rereplic
CCCSc1nn2c(=O)c3ccccc3nc2s1	0.3%	?	18.4µM*	14.7	-21.8%	-3.7%
O=C(NCC(c1ccco1)N1CCc2ccccc2C1)c1cccc([N+](=O)[O-])c1 (centres undefined)	16.9%	-14.6%	?	3.9	?	-0.3%
COc1ccc2ccccc2c1CN1CCN(C(=O)c2ccccc2)CC1	10.5%	?	?	?	14.6µM*	4.6%
Clc1ccc2nc(-c3ccc(Cl)nc3)[nH]c2c1	?	?	?	-68.2*	?	13µM*
CCn1c(CC(=O)Nc2ccccc2Cl)nnc1SCC(=O)NC1CCCC1	-5.7%	3.7%	3.6%	12.9	-7.0%	-3.1%
Cc1cc2c(Nc3cccc(O)c3)ncnc2s1	1.5%	?	?	18.6	?	0.7%
CCOc1ccc(/C=C/C(=O)OCC(=O)NCCc2ccc(OCC)c(OCC)c2)cc1OC	0.0%	-2.3%	?	-2.6	?	-1.8%
COc1ccc(NC(=O)COc2ccc(S(=O)(=O)NC3CCCCC3)cc2)c(OC)c1	.	.	14.6µM*	.	16.4µM*	.
COc1ccc(NC(=O)C2c3ccccc3OCC(=O)N2Cc2ccco2)cc1 (centres undefined)	.	.	1.5%	-8.9	-18.1%	.
CN(C)CCNC(=O)c1cccc(-c2cnc3c(NC=O)cc(/C=C/c4ccccc4)cn23)c1	.	.	3.66µM*	0.0	5.17µM*	.
CCN(CC)CCOCCOC(=O)C(CC)(CC)c1ccccc1 (tested in a mixture with another compound)	29.9µM*	.	.	.	.	0.8%
Cc1ccccc1OCC(=O)Nc1ccc(-c2nc3ccccc3o2)cc1	.	-4.5%	.	.	.	.
COC(=O)C1=C(N)Oc2cc(N(C)C)ccc2C1c1ccccc1OC (centres undefined)	9.2µM*	?	4.61µM*	-19.3	4.61µM*	11.6µM*
Cc1ccc(NC(=O)c2ccc(F)c(S(=O)(=O)NCCc3ccccc3)c2)cc1F	.	?	20.6µM*	.	23.1µM*	.
